Results on 8 compounds are retold here after PubChem BioAssay (Tox21).

Values without a mark were called inactive. Records with an inconclusive call do not appear. The source made the active and inactive calls. Unless noted, calls follow the shape of the full dose curve.

A short description of assay [1]: qHTS assay to identify small molecule agonists of the sonic hedgehog signaling (Shh) pathway (AID 1259368). Also: nearly all actives have a fitted effect of over 15% in size. Also: potency is read from the fitted curve at half-maximal effect.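 As to activity change: NIH/3T3-derived 3T3Gli1-Luc cells carrying a stable Gli1-driven firefly luciferase reporter; series mostly up to about 92 µM.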 An outline of the steps:
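Hedgehog pathway agonism scored by increased firefly luciferase luminescence in 3T3Gli1-Luc cells treated 24 hr at 37 C; detection used a 30 min room-temperature reagent incubation.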

Assay [2] in a line: qHTS assay to identify small molecule antagonists of the sonic hedgehog signaling (Shh) pathway (AID 1259369). Also: nearly all actives have a fitted effect of over 45% in size. Also: potency is read from the fitted curve at half-maximal effect. An outline of the steps:
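NIH/3T3 stable Gli1-Luc clone, 2,000 cells/well, 4hr settle; cpd + conditioned medium 24hr; Luc reagent 30min RT; luminescence.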

For assay [3], the target named is Estrogen receptor beta (Homo sapiens) (UniProt Q92731). Briefly: qHTS assay to identify small molecule agonists of the estrogen receptor beta (ER-beta) signaling pathway (AID 1259377; active = well fitted activation curve with a large enough effect in the signal ratio in the repeat runs, not every such curve was filed as active; the % refers to the signal ratio). An outline of the steps: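 Read-out: beta-lactamase FRET fluorescence. Cell line: ER-beta-UAS-bla HEK293T in 2% charcoal-stripped FBS. Exposure: 16 hr at 37C. Substrate step: 2 h at room temperature.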

A short description of assay [4]: qHTS assay to identify small molecule agonists of the androgen receptor (AR) signaling pathway in the presence of an antagonist - cell viability counter screen (AID 1259379; active = well fitted curve in the direction sought with a large enough effect in the repeat runs; an effect the other way counts as inactive or inconclusive;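 also: MDA-kb2 human breast cancer cells carrying an MMTV luciferase reporter; series mostly up to about 92 µM; nearly all actives have a fitted effect of over 25% in size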). An outline of the steps: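 MDA-kb2 viability measured by CellTiter-Fluor fluorescence in the same wells as the luciferase signal; nilutamide 3.0uM final; 15-point compound titration; 16 hr at 37C.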

Assay [5] is described as follows: qHTS assay to identify small molecule agonists of the estrogen receptor beta (ER-beta) signaling pathway - cell viability counter screen (AID 1259380; active = well fitted curve in the direction sought with a large enough effect in the repeat runs; an effect the other way counts as inactive or inconclusive; also: nearly all actives have a fitted effect of over 30% in size). An outline of the steps:
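Measured: luminescence from CellTiter-Glo after 30 min at room temperature, added to wells already read for the LiveBLAzer FRET reporter (2 hr substrate); ER-beta-UAS-bla HEK293T cells had 16 hr compound treatment at 37C, 5% CO2.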

Assay [6] addresses Androgen receptor (Homo sapiens) (UniProt P10275). Kind of assay: qHTS assay to identify small molecule agonists of the androgen receptor (AR) signaling pathway in the presence of an antagonist (AID 1259381). Also: nearly all actives have a fitted effect of over 15% in size. Also: potency is read from the fitted curve at half-maximal effect. An outline of the steps:
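Luminescent ONE-Glo read, 30min at room temperature, follows 16hr compound exposure (15 concentrations) of MDA-kb2 cells at 37C, 0% CO2, with nilutamide added at 3.0uM final.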

A short description of assay [7]: qHTS assay to identify small molecule antagonists of the estrogen receptor beta (ER-beta) signaling pathway - cell viability counter screen (AID 1259382; active = well fitted curve in the direction sought with a large enough effect in the repeat runs; an effect the other way counts as inactive or inconclusive;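 also: HEK293T cells carrying ER-beta-UAS-bla reporter stimulated with estradiol; series mostly up to about 92 µM; nearly all actives have a fitted effect of over 55% in size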). The method, boiled down: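 Readout: luminescence, CellTiter-Glo, same wells as bla assay. System: ER-beta-UAS-bla GripTite HEK293T, 2% charcoal-stripped FBS. Exposure: compounds plus 1nM 17-beta-estradiol, 16 hr, 37C.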

The nature of assay [8]: qHTS assay to identify small molecule agonists or antagonists of the thyroid stimulating hormone receptor (TSHR) signaling pathway - wild type cell line counter screen (AID 1259384). The method, boiled down: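 Counter screen in untransfected Hek293: compounds (15-point titration, triplicate) plus phosphodiesterase inhibitor Ro20-1724 added after 18 h plating; 30 min RT. Intracellular cAMP via competitive d2/cryptate immunoassay, 1 h incubation.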

A short description of assay [9]: qHTS assay to identify small molecule agonists of the estrogen receptor alpha (ER-alpha) signaling pathway in the presence of an antagonist - cell viability counter screen (AID 1259386; active = well fitted curve in the direction sought with a large enough effect in the repeat runs; an effect the other way counts as inactive or inconclusive;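 also: series mostly up to about 92 µM; cells exposed to compounds for 22 h at 37 °C before the viability read; nearly all actives have a fitted effect of over 30% in size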). An outline of the steps:
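The test measures whether compounds kill ER-alpha reporter cells (VM7Luc4E2) under antagonist co-treatment (ICI-182,780, 10.0nM). Fluorescence from CellTiter-Fluor is read after a 22hr exposure.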

The target of assay [10] is Progesterone receptor (Homo sapiens) (UniProt P06401). Kind of assay: qHTS assay to identify small molecule agonists of the progesterone receptor (PR) signaling pathway (AID 1346784). Also: nearly all actives have a fitted effect of over 30% in size. Also: potency is read from the fitted curve at half-maximal effect. The method, boiled down: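 Compounds were tested for PR agonism in HEK 293T cells bearing a beta-lactamase gene under UAS control. Treatment lasted 16 hr at 37C; signal came from fluorescence of a FRET substrate.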

Assay [11] shares this target. Briefly: qHTS assay to identify small molecule antagonists of the progesterone receptor (PR) signaling pathway (AID 1346795; active = well fitted inhibition curve with a large enough effect in the signal ratio in the repeat runs, not every such curve was filed as active; the % refers to the signal ratio). The method, boiled down: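 In HEK293T cells bearing the PR-UAS-bla reporter, compound effects on promegestone-driven (1 nM) beta-lactamase expression are assessed after 16 hr using a fluorescent FRET substrate incubated 2 hr at room temperature.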

Assay [12] in a line: qHTS assay to identify small molecule antagonists of the progesterone receptor (PR) signaling pathway - cell viability counter screen (AID 1346798; active = well fitted curve in the direction sought with a large enough effect in the repeat runs; an effect the other way counts as inactive or inconclusive; also: series mostly up to about 92 µM; nearly all actives have a fitted effect of over 50% in size). An outline of the steps:
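Following a 4 hr attachment, PR-UAS-bla HEK293T cells in charcoal-stripped FBS medium were exposed to compounds with R5020 for 16 hr; CellTiter-Glo was added and luminescence read after 30 min at room temperature.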

A short description of assay [13]: qHTS assay to identify small molecule antagonists of the TGF-beta/Smad signaling pathway - cell viability counter screen (AID 1346824; active = well fitted curve in the direction sought with a large enough effect in the repeat runs; an effect the other way counts as inactive or inconclusive; also: nearly all actives have a fitted effect of over 50% in size). An outline of the steps:
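Cytotoxicity counter-screen run in the same wells as the beta-lactamase Smad reporter read: CellTiter-Glo luminescence after 30 min at room temperature. HEK 293T SBE-bla cells had 5 hr compound exposure at 37 C with TGF-beta1 (0.25 ng/mL stock).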

Assay [14] is described as follows: qHTS assay to identify small molecule agonists of the TGF-beta/Smad signaling pathway - cell viability counter screen (AID 1346829; active = well fitted curve in the direction sought with a large enough effect in the repeat runs; an effect the other way counts as inactive or inconclusive; also: top concentration of the series differs between compounds; nearly all actives have a fitted effect of over 45% in size). An outline of the steps: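 Luminescence from CellTiter-Glo, read after a 30 min room-temperature incubation, gives cell viability of SBE-bla HEK 293T cells treated 5 hr with compounds at 37 C.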
Assay [15] in a line: qHTS assay to identify small molecule agonists of the TGF-beta/Smad signaling pathway (AID 1346859; active = well fitted activation curve with a large enough effect in the signal ratio in the repeat runs, not every such curve was filed as active; the % refers to the signal ratio; also: series mostly up to about 77 µM). The method, boiled down:
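Each well held 4,000 SBE-bla HEK 293T cells incubated overnight before compound addition; 5 hr later the cleavable FRET substrate went on for 2 hr at room temperature, and fluorescence was read at two emissions.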

Assay [16] addresses Estrogen receptor beta (Homo sapiens) (UniProt Q92731). Briefly: qHTS assay to identify small molecule antagonists of the estrogen receptor beta (ER-beta) signaling pathway (AID 1259378; active = well fitted inhibition curve with a large enough effect in the signal ratio in the repeat runs, not every such curve was filed as active; the % refers to the signal ratio). The method, boiled down: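 Antagonist mode: compounds added to beta-lactamase reporter HEK293T ER-beta-UAS cells stimulated with E2 (1nM final), 16 hr at 37C. LiveBLAzer B/G FRET substrate, 2 hours room temperature, fluorescence read-out.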

Assay [17] concerns the target Estrogen receptor (Homo sapiens) (UniProt P03372). Briefly: qHTS assay to identify small molecule agonists of the estrogen receptor alpha (ER-alpha) signaling pathway in the presence of an antagonist (AID 1259383). Also: top concentration of the series differs between compounds; nearly all actives have a fitted effect of over 15% in size. An outline of the steps:
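Quantitative HTS confirmation: compounds titrated at 15 concentrations onto estrogen-deprived VM7Luc4E2 cells carrying a four-ERE luciferase construct, with ICI-182,780 present at 10.0nM final. Signal is luminescence after 22hr exposure.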

For assay [18], the target named is Thyrotropin receptor (Homo sapiens) (UniProt P16473). Briefly: qHTS assay to identify small molecule antagonists of the thyroid stimulating hormone receptor (TSHR) signaling pathway (AID 1259385). Also: nearly all actives have a fitted effect of over 20% in size. Also: potency is read from the fitted curve at half-maximal effect. An outline of the steps:
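Antagonist mode: compound-treated TSHR-expressing HEK293 cells were stimulated with 1.5 ng/mL TSH (final) in presence of Ro20-1724 for 30 min at RT. HTRF cAMP detection after 1 h; each compound tested at 15 concentrations, triplicate.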

Assay [19] concerns the target Thyrotropin-releasing hormone receptor (Homo sapiens) (UniProt P34981). Briefly: qHTS assay to identify small molecule antagonists of the thyrotropin-releasing hormone receptor (TRHR) signaling pathway (AID 1346877; active = well fitted inhibition curve with a large enough effect in the repeat runs, not every such curve was filed as active; also: series mostly up to about 51 µM). An outline of the steps:
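Overnight-plated (18 h, 37 °C) HEK293 cells expressing TRHR were dye-loaded 2 h, treated with compound, then stimulated with TRH at 1 nM final. Fluorescence intensity was captured every second for 3 min.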

Assay [20] can be described thus: qHTS assay to identify small molecule agonists of the progesterone receptor (PR) signaling pathway - cell viability counter screen (AID 1346799). Also: nearly all actives have a fitted effect of over 45% in size. Also: potency is read from the fitted curve at half-maximal effect. An outline of the steps: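 Here, 3,000 PR-UAS-bla HEK293T cells per well were treated with compounds for 16 hr after a 6 hr preincubation at 37C and 5% CO2; cell viability is the CellTiter-Glo luminescence signal.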
% is scaled to controls: 0 for no effect and ±100 for the full control effect.

Sequence of Progesterone receptor (Homo sapiens) (P06401 whole entry, looked up): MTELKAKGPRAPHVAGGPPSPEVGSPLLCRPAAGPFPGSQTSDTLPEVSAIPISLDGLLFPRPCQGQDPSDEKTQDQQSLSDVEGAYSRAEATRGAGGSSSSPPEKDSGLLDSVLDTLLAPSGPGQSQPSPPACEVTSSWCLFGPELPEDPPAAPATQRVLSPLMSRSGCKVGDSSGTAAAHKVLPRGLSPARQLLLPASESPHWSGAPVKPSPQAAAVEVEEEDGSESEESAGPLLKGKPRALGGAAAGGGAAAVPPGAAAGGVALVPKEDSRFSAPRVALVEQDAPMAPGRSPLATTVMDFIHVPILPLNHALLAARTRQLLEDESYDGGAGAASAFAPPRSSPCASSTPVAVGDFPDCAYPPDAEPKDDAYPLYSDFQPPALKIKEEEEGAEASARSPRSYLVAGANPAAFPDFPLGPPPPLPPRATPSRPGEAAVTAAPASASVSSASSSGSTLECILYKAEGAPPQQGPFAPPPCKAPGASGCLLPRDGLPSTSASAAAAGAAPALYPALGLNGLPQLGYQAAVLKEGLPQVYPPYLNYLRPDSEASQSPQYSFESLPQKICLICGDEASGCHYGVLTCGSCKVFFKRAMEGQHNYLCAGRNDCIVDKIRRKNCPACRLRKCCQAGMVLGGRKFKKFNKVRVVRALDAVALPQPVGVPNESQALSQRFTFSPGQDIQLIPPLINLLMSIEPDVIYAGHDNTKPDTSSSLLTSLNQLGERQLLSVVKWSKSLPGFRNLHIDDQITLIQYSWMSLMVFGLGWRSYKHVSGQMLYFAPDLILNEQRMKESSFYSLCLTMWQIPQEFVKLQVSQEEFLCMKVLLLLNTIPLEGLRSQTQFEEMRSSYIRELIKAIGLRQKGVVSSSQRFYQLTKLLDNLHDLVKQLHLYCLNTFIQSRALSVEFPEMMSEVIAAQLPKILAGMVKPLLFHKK
Sequence of Thyrotropin receptor (Homo sapiens) (P16473 whole entry, looked up): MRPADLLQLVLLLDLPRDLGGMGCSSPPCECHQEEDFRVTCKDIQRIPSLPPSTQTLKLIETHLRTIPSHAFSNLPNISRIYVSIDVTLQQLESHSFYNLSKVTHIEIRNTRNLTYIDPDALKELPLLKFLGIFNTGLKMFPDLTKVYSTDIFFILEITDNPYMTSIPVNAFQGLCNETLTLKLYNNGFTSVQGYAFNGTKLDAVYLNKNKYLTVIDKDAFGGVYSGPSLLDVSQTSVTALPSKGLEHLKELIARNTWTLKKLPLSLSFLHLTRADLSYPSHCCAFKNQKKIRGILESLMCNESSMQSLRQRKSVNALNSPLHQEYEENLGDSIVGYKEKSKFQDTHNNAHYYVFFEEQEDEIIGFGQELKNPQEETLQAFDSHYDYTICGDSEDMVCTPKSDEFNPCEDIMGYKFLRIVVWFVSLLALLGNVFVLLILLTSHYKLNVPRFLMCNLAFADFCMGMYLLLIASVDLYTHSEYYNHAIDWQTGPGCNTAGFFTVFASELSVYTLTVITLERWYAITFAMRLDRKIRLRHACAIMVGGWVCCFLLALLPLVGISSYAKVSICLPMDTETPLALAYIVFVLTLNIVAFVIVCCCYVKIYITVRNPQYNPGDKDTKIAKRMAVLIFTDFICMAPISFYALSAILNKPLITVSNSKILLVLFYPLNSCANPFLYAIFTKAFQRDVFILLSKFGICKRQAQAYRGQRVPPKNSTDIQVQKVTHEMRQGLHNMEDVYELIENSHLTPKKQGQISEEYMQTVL
Sequence of Estrogen receptor (Homo sapiens) (P03372 whole entry, looked up): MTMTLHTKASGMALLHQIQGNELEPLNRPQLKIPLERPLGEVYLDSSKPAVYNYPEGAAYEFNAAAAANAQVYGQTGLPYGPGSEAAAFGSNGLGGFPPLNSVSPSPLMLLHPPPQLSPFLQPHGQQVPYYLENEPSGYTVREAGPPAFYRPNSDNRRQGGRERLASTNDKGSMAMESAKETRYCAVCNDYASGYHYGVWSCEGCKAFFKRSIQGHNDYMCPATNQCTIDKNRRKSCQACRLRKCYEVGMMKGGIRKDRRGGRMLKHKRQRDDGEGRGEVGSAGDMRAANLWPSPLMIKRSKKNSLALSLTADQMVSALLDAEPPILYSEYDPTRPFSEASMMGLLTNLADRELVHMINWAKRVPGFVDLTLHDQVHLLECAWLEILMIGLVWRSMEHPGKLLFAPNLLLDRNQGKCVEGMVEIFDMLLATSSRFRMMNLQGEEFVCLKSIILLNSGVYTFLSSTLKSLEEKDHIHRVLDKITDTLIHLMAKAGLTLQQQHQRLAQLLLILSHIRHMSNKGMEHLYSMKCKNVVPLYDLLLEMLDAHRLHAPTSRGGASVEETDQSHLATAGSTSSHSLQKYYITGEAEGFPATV
Sequence of Estrogen receptor beta (Homo sapiens) (Q92731 whole entry, looked up): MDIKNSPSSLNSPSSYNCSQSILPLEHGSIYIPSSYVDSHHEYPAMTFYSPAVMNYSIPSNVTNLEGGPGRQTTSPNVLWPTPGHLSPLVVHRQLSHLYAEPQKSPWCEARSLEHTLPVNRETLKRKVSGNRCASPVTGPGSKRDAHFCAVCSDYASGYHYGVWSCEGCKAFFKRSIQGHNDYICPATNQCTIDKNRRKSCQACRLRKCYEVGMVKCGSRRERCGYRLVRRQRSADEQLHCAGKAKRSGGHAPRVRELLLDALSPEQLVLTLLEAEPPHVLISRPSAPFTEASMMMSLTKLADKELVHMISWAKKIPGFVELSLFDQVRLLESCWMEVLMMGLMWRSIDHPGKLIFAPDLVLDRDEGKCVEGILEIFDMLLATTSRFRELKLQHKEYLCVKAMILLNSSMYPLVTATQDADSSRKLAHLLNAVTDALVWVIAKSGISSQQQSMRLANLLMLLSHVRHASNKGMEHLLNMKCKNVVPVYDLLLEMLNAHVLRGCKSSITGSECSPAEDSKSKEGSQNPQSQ
Sequence of Androgen receptor (Homo sapiens) (P10275 whole entry, looked up): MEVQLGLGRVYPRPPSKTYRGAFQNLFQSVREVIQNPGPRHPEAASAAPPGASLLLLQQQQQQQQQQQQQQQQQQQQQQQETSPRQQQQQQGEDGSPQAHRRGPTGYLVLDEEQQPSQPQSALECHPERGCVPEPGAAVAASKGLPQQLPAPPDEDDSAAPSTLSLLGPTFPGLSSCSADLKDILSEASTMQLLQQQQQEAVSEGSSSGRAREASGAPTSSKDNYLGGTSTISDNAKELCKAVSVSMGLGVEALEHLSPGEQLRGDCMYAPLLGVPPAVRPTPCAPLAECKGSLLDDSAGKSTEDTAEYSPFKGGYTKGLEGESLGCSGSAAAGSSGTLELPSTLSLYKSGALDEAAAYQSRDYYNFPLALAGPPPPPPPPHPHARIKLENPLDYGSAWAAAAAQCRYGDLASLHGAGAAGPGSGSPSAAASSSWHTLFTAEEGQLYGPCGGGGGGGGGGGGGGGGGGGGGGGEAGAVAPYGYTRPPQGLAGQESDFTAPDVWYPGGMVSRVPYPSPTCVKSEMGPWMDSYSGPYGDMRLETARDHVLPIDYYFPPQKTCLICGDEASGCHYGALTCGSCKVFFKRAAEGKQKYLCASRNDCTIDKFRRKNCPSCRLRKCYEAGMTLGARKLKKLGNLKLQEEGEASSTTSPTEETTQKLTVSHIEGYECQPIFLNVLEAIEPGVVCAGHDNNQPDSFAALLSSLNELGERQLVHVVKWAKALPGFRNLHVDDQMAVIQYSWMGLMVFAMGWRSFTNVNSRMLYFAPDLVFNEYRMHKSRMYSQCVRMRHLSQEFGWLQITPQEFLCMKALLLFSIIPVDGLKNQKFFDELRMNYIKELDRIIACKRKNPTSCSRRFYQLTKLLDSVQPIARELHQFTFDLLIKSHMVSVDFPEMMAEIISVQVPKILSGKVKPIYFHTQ
Sequence of Thyrotropin-releasing hormone receptor (Homo sapiens) (P34981 whole entry, looked up): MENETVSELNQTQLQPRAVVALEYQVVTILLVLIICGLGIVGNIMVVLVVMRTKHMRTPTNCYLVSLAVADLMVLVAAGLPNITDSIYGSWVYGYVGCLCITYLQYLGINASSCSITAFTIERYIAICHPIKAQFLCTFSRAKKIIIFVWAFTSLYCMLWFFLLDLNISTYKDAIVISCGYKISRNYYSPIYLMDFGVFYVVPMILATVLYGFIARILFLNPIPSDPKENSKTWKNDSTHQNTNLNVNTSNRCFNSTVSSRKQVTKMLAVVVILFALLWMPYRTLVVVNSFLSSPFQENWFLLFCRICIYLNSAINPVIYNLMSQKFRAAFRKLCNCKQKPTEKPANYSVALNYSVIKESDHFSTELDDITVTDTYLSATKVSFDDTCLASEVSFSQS

Regarding `CCC(=O)O[C@]1(C(=O)COC)[C@@H](C)C[C@H]2[C@@H]3CCC4=CC(=O)C=C[C@]4(C)C3(F)[C@@H](O)C[C@@]21C` (stereo not given in full), the Potency in assay [1] was 13.3 µM (active); in assay [6], 0.006 µM (active); in assay [10], 0.376 µM (active). Further, the Potency result in assay [2], in [3], in assay [4], in assay [5], in [7] and in [9] was “inactive” in each case. In addition, the Potency result in assay [11] and in assay [12] was “inactive” throughout. Moreover, the compound was classed as inactive in assay [8], in [13], in assay [14] and in assay [15].

As to `CCN(CCCCOC(=O)c1ccc(OC)c(OC)c1)C(C)Cc1ccc(OC)cc1` (stereo not given), the Potency result in [1], in assay [2], in [3], in [16], in assay [4] and in assay [7] was “inactive” throughout. The Potency result in assay [17], in assay [9], in assay [10], in assay [11] and in assay [12] was “inactive” throughout. Moreover, the Potency in assay [18] is 29.8 µM (active). For the same compound, the call in assay [13], in assay [14], in assay [15] and in [19] was inactive.

As for `Cc1nc(C)c(C)nc1C`, the Potency entry in [1], in [2], in assay [3], in [16], in assay [5] and in [6] was “inactive” in each case. In addition, the Potency result in assay [7], in [17], in assay [18], in assay [9] and in assay [10] was “inactive” each time. The result in [8], in assay [13], in [15] and in assay [19] was inactive. Also, the Potency in assay [20] is 30.6 µM (active).

On to `CC1(C)C(=O)NC(=O)N1CO`, for which the Potency result in assay [1], in assay [2], in assay [3], in [16], in [4] and in assay [7] was “inactive” each time. For the same compound, the Potency entry in assay [17], in assay [18], in [9], in assay [10], in [11] and in assay [12] was “inactive” throughout. Also, the Potency result in assay [20] is “inactive”. Further, the compound was classed as inactive in assay [8], in assay [13] and in [15].

With `Nc1ncnc2c1ncn2[C@@H]1O[C@H](CO)[C@@H](O)[C@H]1O`, the Potency entry in assay [1], in assay [2], in [3], in [4], in [5] and in assay [7] was “inactive” in each case. In addition, the Potency result in [17], in assay [18], in assay [9], in assay [10], in [11] and in assay [12] was “inactive” throughout. Further, the Potency entry in assay [20] is “inactive”. Further, the call in [8], in assay [13], in assay [14], in [15] and in assay [19] was inactive.

On to `CCCN(C1CCN(C(=O)C2CCNCC2)CC1)[C@@H]1CCc2ccc(OC)cc2C1`, for which the Potency entry in assay [1], in assay [3], in assay [16], in [6], in assay [18] and in assay [9] was “inactive” in each case. Moreover, the Potency result in [10], in assay [11] and in assay [12] was “inactive” each time. Moreover, the Potency in assay [2] was 4.33 µM (active). Also, the compound was classed as inactive in [8], in assay [13], in assay [14] and in assay [15].

As for `CC1=C(C)C(=O)C(C(CCCCCC(=O)O)c2ccccc2)=C(C)C1=O` (stereo not given), the Potency result in assay [1], in [2], in assay [3], in assay [7], in assay [17] and in [9] was “inactive” in each case. Further, the Potency result in assay [10], in assay [11] and in assay [12] was “inactive” in each case. For the same compound, the result in assay [13], in [14] and in assay [19] was inactive.

`COC=O`: the activity change in [1] was -3.86% [at 8.39 µM, hits give high values]. The results for the activity change, negative = inhibition in [2], in assay [18] and in [11] were 0% [at 8.39 µM], 4.44% [at 8.39 µM] and -3.19% [at 8.39 µM], respectively. Also, the activation in assay [3] is 8.91% [at 8.39 µM]; in assay [17], 1.27% [at 8.39 µM]; in assay [10], 0.0776% [at 8.39 µM]; in assay [15] it was -0.257% [at 6.97 µM]. In addition, the activity, negative = inhibition was 1.13% [at 8.39 µM] in [16] and 1.15% [at 4.65 µM] in assay [19]. Also, the activity change, negative = cytotoxicity in [4] is 0.257% [at 8.39 µM]; in assay [7] it was 10.9% [at 8.39 µM]; in assay [9], -3.92% [at 8.39 µM]; in [12], 0.308% [at 8.39 µM]; in assay [20] it was 7.63% [at 8.39 µM]; in assay [14], 8.3% [at 6.97 µM]. For the same compound, in assay [8], the cAMP activity change is -7.06% [at 8.39 µM]. In addition, the viability change, negative = cytotoxic in assay [13] is 2.71% [at 6.97 µM].
